# According to PubChem BioAssay AID588446 (NMMLSC, 2011):
# The source made the active and inactive calls.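 The calls were made as follows: active = dose fit with top-dose inhibition above 36% and EC50 error under a fifth of EC50, and EC50 under 30 µM; inactive = the rest.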
# Biological target: Integrin alpha-4 (Homo sapiens) (UniProt P13612)
# Assay: VLA-4 ligand competition with LDV-FITC, dose response, orthogonal assay, cell-based, plate-based, flow cytometry, set 2 (AID 588446)
# Conditions: cells, LDV-FITC binding displacement; series mostly up to 66.7 µM
# Integrin alpha-4 (Homo sapiens), sequence (P13612 whole entry, looked up): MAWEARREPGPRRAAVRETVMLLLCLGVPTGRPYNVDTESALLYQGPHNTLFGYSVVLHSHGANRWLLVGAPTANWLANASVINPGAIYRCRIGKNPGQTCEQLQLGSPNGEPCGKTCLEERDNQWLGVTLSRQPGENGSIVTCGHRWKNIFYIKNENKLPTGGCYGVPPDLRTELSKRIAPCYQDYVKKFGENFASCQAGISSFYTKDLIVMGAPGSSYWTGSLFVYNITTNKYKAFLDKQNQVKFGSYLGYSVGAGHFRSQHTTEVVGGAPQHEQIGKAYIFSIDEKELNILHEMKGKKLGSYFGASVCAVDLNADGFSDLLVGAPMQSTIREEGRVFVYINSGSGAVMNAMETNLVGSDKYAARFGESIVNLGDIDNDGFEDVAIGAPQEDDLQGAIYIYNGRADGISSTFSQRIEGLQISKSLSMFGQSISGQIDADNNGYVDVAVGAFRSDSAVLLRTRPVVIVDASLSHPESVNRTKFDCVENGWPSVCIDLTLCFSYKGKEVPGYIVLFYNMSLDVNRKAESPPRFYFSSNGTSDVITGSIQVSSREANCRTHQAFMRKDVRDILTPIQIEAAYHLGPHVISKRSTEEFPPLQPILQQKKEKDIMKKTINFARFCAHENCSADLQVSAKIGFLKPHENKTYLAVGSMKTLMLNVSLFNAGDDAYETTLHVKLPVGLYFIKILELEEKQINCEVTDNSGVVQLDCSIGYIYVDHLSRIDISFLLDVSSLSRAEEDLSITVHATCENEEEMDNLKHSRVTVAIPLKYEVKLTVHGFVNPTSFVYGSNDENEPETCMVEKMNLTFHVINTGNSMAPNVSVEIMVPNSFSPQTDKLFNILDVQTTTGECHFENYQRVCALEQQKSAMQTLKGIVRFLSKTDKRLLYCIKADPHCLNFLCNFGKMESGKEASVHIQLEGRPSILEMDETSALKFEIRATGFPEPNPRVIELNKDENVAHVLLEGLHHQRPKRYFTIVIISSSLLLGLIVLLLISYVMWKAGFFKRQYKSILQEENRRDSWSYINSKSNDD
row,SMILES,outcome
1,COc1cc(OCc2ccccc2)ccc1CN1CCN(C)CC1,inactive
2,COCCn1c(C2CC(=O)N(c3cccc(C)c3)C2)nc2ccccc21 (stereo not given),inactive
3,CCOCCn1c(C2CC(=O)N(c3ccccc3)C2)nc2ccccc21 (stereo not given),inactive
4,COc1ccccc1N1CCN(CC(=O)c2ccc(F)cc2)CC1,inactive
5,CCN1CC(c2nc3ccccc3n2CCOc2ccccc2)CC1=O (stereo not given),inactive
6,Cn1cc(C(=O)N2CCCC2c2nc3ccccc3s2)cn1 (stereo not given),inactive
7,COCCn1c(C2CC(=O)N(Cc3ccco3)C2)nc2ccccc21 (stereo not given),inactive
8,CCOc1ccccc1N1CC(c2nc3ccccc3n2C)CC1=O (stereo not given),inactive
9,Cc1cc(C(=O)N2CCCC2c2ccc3c(c2)OCCO3)sc1C (stereo not given),inactive
10,CCn1c(C2CC(=O)N(CCc3ccccc3)C2)nc2ccccc21 (stereo not given),inactive
11,Cc1nc2ccccc2n1CCc1noc(COc2ccccc2)n1,inactive
12,COc1ccc(-c2nn(Cc3ccccc3)cc2C(=O)N2CCC2)cc1,inactive
13,COc1ccccc1Cn1c(C2CC(=O)N(C)C2)nc2ccccc21 (stereo not given),inactive
14,Cc1ccc(-c2nc(CN3C(=O)C4CC=CCC4C3=O)cs2)cc1 (stereo not given),inactive
15,CCN1CC(c2nc3ccccc3n2Cc2ccccc2)CC1=O (stereo not given),inactive
16,Cc1ccc(C)n1-c1ccc(C(=O)N(C)Cc2ccco2)cc1,inactive
17,CCn1c(C2CC(=O)N(c3ccccc3OC)C2)nc2ccccc21 (stereo not given),inactive
18,CN(Cc1ccco1)C(=O)c1ccc(-n2cnc3ccccc32)cc1,inactive
19,O=C1C2CC=CCC2C(=O)N1Cc1csc(Cc2ccccc2)n1 (stereo not given),inactive
20,CSc1ccccc1OCc1cc(C(=O)N2CCCC2)no1,inactive
